Out of some 380,000 compounds screened, about 170 (0.045%) were called active. Where a call stands in place of a potency, no number is given. This is one part of a sample in which actives are shown more often than they occur. Calls come from the whole dose curve; as a rule, active = well fitted inhibition curve with a large enough effect; inconclusive = small, poorly fitted or top-dose-only effect; inactive = no such curve, though single readings can be large or run the other way.
biological target: Phosphoglycerate kinase, glycosomal (Trypanosoma brucei brucei) (UniProt P07378); assay: qHTS Assay to Find Inhibitors of Phosphoglycerate Kinase; conditions: PGK/GAPDH coupled, Kinase-Glo luminescence, 60 min; series mostly up to 57.5 µM; note: nearly all actives have a fitted effect of over 60% in size
Sequence (P07378 whole entry, looked up): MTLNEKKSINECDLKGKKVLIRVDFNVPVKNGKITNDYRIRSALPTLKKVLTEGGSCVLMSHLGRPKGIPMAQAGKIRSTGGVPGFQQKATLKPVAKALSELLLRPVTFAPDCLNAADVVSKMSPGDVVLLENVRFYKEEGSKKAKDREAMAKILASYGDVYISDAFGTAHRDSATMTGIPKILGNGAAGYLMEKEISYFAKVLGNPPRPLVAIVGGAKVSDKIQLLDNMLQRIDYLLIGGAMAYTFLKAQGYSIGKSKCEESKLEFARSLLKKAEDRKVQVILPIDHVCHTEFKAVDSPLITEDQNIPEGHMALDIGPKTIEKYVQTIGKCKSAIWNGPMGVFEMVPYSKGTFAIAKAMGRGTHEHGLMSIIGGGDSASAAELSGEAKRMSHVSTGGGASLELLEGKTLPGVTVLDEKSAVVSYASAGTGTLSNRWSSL
From the text: Several species of the Trypanosomatidae family of parasitic protozoans cause a spectrum of diseases throughout the tropical and subtropical world. Sleeping sickness, caused by two subspecies of Trypanosoma brucei, is endemic to areas of sub-Saharan Africa, while Chagas disease, a manifestation of Trypanosoma cruzi infection, is prevalent throughout Central and South America. In addition, many species of Leishmania are responsible for a range of cutaneous and visceral diseases, causing ulcers, destructive lesions and kalaazar, a lethal infection of the viscera. Collectively, these organisms infect 30 million people worldwide (~500 million live in endemic areas), and account for ~130,000 deaths annually. Given their debilitating and prevalent nature, trypanosomatid parasites impose a heavy medical, economic and social burden on entire populations, primarily in the developing world. The problem is further exacerbated by the fact that existing treatments have progressed little in the past 50 years, and current drugs show high toxicity and poor efficacy. […] Blood-stream stages of T. brucei are entirely dependent on glycolysis as a source of ATP, and the tricarboxylic acid cycle and oxidative phosphorylation are both repressed. Glycolysis in axenically cultured T. cruzi, representing the intracellular pathogenic stage, is also essential for these parasites. […] Previous studies have shown that the glycolytic enzyme, phosphoglycerate kinase (PGK), is a viable target for drugs to kill these parasites. […] NIH Molecular Libraries Probe Production Network [MLPCN] NIH Chemical Genomics Center [NCGC] MLPCN Grant: R03 MH093212 PI Name: Malcolm Walkinshaw, University of Edinburgh
3ul of substrate/PGK buffer (columns 1,2,5-48) are dispensed into Greiner white solid bottom 1536-well assay plates; columns 3-4 receive only TEA buffer as 0x PGK controls. Compounds are then transferred via Kalypsys pin tool equipped with 1536-pin array (10nl slotted pins, V&P Scientific, San Diego, CA). Following addition of compound, 1ul of GAPDH (100nM final concentration, all columns) is added to initiate the reaction (this upstream coupling enzyme is necessary for in-well production of PGK substrate, 1,3-bisphosphoglycerate (1,3-BPG), which is unstable and not commercially available). The plates are then incubated at room temperature for 60 minutes. Kinase-Glo Plus reagent is added (2ul) and plates incubated for 10 minutes, before being transferred to a ViewLux high-throughput CCD imager (PerkinElmer) wherein single end-point measurements of luminescence are acquired using a clear filter. All reagents are diluted in an assay buffer consisting of 100mM TEA (pH 7.6), 5mM MgCl2 and 0.01% Tween-20.
Potency is the fitted concentration of half-maximal effect.

**Q.** `N[C@@H](Cc1c[nH]c2ccccc12)c1nnc(SCc2c(F)cccc2Cl)o1` was tested. Which Potency did it give?
**A.** inactive

**Q.** How did the Potency turn out when `COc1ccc(N2C(=O)/C(=C/c3ccco3)C(=O)NC2=S)cc1` was run?
**A.** 12.6 µM (active)

**Q.** For `c1ccc(C2NCc3ccccc3-n3cccc32)cc1` (stereo not given), which Potency is on record?
**A.** inactive

**Q.** How did the Potency turn out when `O=C1NC(=O)N(Cc2ccco2)C(=O)/C1=C\c1ccc(-c2ccc(F)cc2)o1` was run?
**A.** inactive

**Q.** How did the Potency turn out when `COc1cccc(N2C(=O)NC(=O)/C(=C\c3ccc([N+](=O)[O-])s3)C2=O)c1` was run?
**A.** inactive
